“And” between values parts separate entries of the source, which are not always exact repeats. Identical values can stand only once.
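Also: mean value of inhibition, with the enzyme tested as CDK5/p35.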

The target in this assay is Cyclin-dependent kinase 5 (Homo sapiens) (UniProt Q00535). The following applies: at 1 µM.
Sequence of Cyclin-dependent kinase 5 (Homo sapiens) (Q00535 whole entry, looked up): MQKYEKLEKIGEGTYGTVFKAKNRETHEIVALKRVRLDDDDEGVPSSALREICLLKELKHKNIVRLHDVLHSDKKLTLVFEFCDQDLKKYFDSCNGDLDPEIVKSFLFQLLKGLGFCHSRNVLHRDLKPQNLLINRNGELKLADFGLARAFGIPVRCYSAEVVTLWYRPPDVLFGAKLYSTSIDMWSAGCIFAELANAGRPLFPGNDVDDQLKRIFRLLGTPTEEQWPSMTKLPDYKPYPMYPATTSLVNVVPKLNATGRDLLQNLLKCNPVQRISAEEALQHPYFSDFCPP
For the compound `Cc1cc(O)cc(C)c1/C=C/c1cncc(C(N)=O)c1`, the inhibition was 1.61%.

With `CC1=C(C(=O)Nc2ccc3[nH]ncc3c2)C(c2ccc(F)cc2)N=C(c2ccc(C(F)(F)F)nc2)N1` (stereo unspecified), the inhibition was determined as 0.43%.

Regarding `COc1c(C(N)=O)cc(-c2ccc(Cl)cc2)cc1-c1ccc(S(N)(=O)=O)cc1`, the inhibition stood at 0.17%.

On to `Cc1cc(O)cc(C)c1/C=C/c1cncc(C(=O)OC(C)(C)C)c1`, for which the inhibition was determined as 2.53%.

For the compound `COc1ccc(Nc2ncc(-c3ccccc3)o2)cc1OC`, the inhibition is 45.7%.

With `Fc1ccc(Nc2nccc(-c3c(-c4ccc(C(F)(F)F)cc4)nn4ncccc34)n2)cc1F`, the inhibition came out at 0.64%.

`O=C(O[C@H]1CN[C@H](C#Cc2cc3ncnc(Nc4ccc(OCc5cccc(F)c5)c(Cl)c4)c3s2)C1)N1CCOCC1`: the inhibition is -0.57%.

As for `COc1ccc2ncn(-c3cc(O[C@H](C)c4ccccc4C(F)(F)F)c(C(N)=O)s3)c2c1`, the inhibition worked out at 1.21%.

On to `CNC(=O)c1ncccc1Nc1nc(Nc2cc3c(cc2OC)CCCN3C(=O)CN(C)C)nc2[nH]ccc12`, for which the inhibition amounted to 6.35%.

Take `COc1ccccc1-c1cc(/C=C2\C(=O)Nc3ncc(Br)cc32)cc(Br)c1O`: the inhibition is 4.91%.

As to `c1cnn2ncc(-c3ccnc(NCCCN4CCOCC4)n3)c2c1`, the inhibition came out at 2.95%.

Turning to `CCCNc1cccc(-n2ncc3c(N/N=C/c4ccncc4)ncnc32)c1`, the inhibition was 12.6%.

As to `OCCCNc1nccc(-c2c(-c3ccc(F)cc3)nn3cc(C(F)(F)F)ccc23)n1`, the inhibition came out at 3.96%.

In the case of `CS(=O)(=O)Nc1ccc(-c2ccc3c(NC(=O)C4CC4)n[nH]c3c2)cc1`, the inhibition was 1.18%.

Turning to `CN1CCC(C(=O)Nc2n[nH]c3nc(-c4ccc(O)cc4)c(Br)cc23)CC1`, the inhibition is 13.3% and 11.5%.

With `CS(=O)(=O)Nc1ccc(-c2cc(-c3ccccc3)cc(C(N)=O)c2N)cc1`, the inhibition was 0.2%.

As for `COc1cccc(Nc2nccc(-c3cnn4ncccc34)n2)c1`, the inhibition was 78%.

Consider `CS(=O)(=O)CCNCc1ccc(-c2ccc3ncnc(Nc4ccc(OCc5ccccc5)cc4)c3c2)o1`, for which the inhibition worked out at 2.07%.

Regarding `CC(C)c1ccc(-c2cc(-c3c[nH]nc3-c3ccccn3)ccn2)cc1`, the inhibition amounted to 0.36%.

On to `FC(F)(F)CNc1nccc(-c2cnn3ncccc23)n1`, for which the inhibition was found to be 22.9%.

With `Cc1nnc(-c2cccc(-c3ccc(C(=O)NCC4CC4)cc3)c2)o1`, the inhibition is 1.45%.

For `COc1ccc(-c2nn3ncccc3c2-c2ccnc(Nc3ccc(F)c(F)c3)n2)cc1`, the inhibition was 1.15%.

For the compound `O=C(Nc1n[nH]c2nnc(-c3cccnc3)cc12)C1CC1`, the inhibition was 69.2%.

As to `NS(=O)(=O)c1ccc(N/N=C2\C(=O)Nc3cccc(CCc4ccncc4)c32)cc1`, the inhibition was 38.5%.

For the compound `CNC(=O)c1cncc(/C=C/c2ccccc2C)c1`, the inhibition turned out to be 10.4%.

Regarding `NS(=O)(=O)c1ccc(N/N=C2\C(=O)Nc3ccc(C(=O)NCc4ccncc4)cc32)cc1`, the inhibition was 79.1%.

`CCS(=O)(=O)c1ccc(OC)c(Nc2ncc(-c3cccc(F)c3)o2)c1`: the inhibition came out at 1.39%.

On to `COc1cccc(-n2ncc3c(N/N=C/c4ccc(C(=O)NCCN(C)C)cc4)ncnc32)c1`, for which the inhibition is 74.3%.

As to `COC(=O)Nc1nc2ccc(Oc3ccc(NC(=O)Nc4cc(C(F)(F)F)ccc4F)cc3)cc2s1`, the inhibition was 1.66%.

In the case of `Cn1c(-c2nonc2N)nc2cnccc21`, the inhibition came out at 7.18%.

Turning to `CCN1CCC(C(=O)Nc2n[nH]c3nnc(-c4cccc(F)c4F)cc23)CC1`, the inhibition was found to be 14.1%.

Broadly, the inhibition is the drop in the measured response relative to a control, in per cent.
